The values that follow come from PubChem BioAssay (NCATS).

Results filed as inconclusive are left out. The source made the active and inactive calls. Unless noted, calls follow the shape of the full dose curve.

In test [1] the target is Estrogen receptor (Homo sapiens) (UniProt P03372). Kind of test: qHTS assay for small molecule antagonists of estrogen receptor alpha signaling (AID 588513; active = well fitted curve in the direction sought with a large enough effect in the signal ratio, with a control signal flat, not every such curve was filed as active; the % refers to the signal ratio; also: % is scaled to controls: 0 for no effect and ±100 for the full control effect). In short, it runs like this:
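Antagonist-mode qHTS in ER-alpha-UAS-bla HEK 293 cells: compound titration, 0.5nM estradiol for 18 h, CCF4 fluorescence, Hill-derived IC50.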
For orientation: In qHTS, concentration-response curves come from the screen itself.

The target is the same in test [2]. The test can be described thus: qHTS assay for small molecule agonists of estrogen receptor alpha signaling (AID 588514).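 Also: 0% = vehicle only and 100% = reference agonist; nearly all actives have a fitted effect of over 70% in size.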 The gist of the method: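 Cells were plated at 5000/well, incubated 4 hrs at 37 C, dosed with compound titration series, incubated 18 hrs at 37 C, loaded with CCF4 dye for 2 hrs at RT, then fluorescence was read.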
Test [3] is described as follows: qHTS assay for small molecule antagonists of peroxisome proliferator-activated receptor delta signaling (AID 588535).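 Also: cells co-treated with a PPAR-delta agonist as stimulator during compound exposure.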 The note with it: HEK293T PPARd-UAS-bla, beta-lactamase FRET ratio, 18 h; 460 nm channel. In short, it runs like this:
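Antagonist-mode beta-lactamase reporter (GeneBLAzer PPAR-delta-UAS-bla) in HEK293T cells, 2% charcoal/dextran FBS, 4000 cells/well. Compound titrations, 18 h at 37 C; CCF4 ratio read, IC50 and efficacy from Hill fits.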

In test [4] the target is Peroxisome proliferator-activated receptor gamma (Homo sapiens) (UniProt P37231). The test can be described thus: qHTS assay for small molecule agonists of peroxisome proliferator-activated receptor gamma signaling (AID 588536; active = well fitted curve in the direction sought with a large enough effect in the signal ratio, with a control signal flat, not every such curve was filed as active; the % refers to the signal ratio;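 also: 0% = DMSO basal wells and 100% = rosiglitazone at 2 µM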). The gist of the method: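 GeneBLAzer PPAR-gamma-UAS-bla HEK293 cells in 1% charcoal/dextran-treated FBS medium were treated 16 h at 37 C with compounds. Beta-lactamase activity was read by CCF4 ratio (460/530 nm). Response was normalized to 2 uM rosiglitazone (100%) and DMSO, then Hill-fitted for EC50 and efficacy.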
Chain of Peroxisome proliferator-activated receptor gamma (Homo sapiens) (P37231 whole entry, looked up): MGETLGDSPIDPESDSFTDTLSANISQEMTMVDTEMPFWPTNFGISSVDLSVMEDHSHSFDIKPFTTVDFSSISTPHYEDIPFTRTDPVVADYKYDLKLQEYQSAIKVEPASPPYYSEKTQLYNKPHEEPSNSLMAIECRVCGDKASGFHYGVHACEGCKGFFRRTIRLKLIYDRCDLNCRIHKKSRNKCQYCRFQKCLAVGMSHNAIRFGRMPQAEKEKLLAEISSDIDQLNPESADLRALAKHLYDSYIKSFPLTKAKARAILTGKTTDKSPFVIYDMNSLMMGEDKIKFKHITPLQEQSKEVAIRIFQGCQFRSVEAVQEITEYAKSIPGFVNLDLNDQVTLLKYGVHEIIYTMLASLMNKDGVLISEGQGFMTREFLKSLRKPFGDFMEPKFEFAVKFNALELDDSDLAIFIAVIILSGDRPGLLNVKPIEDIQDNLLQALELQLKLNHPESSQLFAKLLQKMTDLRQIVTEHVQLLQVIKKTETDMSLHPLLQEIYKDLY

For test [5] the target is unchanged. The test can be described thus: qHTS assay for small molecule antagonists of peroxisome proliferator-activated receptor gamma signaling (AID 588537; active = well fitted inhibition curve with a large enough effect in the signal ratio, with a control signal flat, not every such curve was filed as active; the % refers to the signal ratio;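 also: reporter cells co-stimulated with 50 nM rosiglitazone agonist during compound treatment; % of control where 0% means no effect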). The gist of the method: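 PPARγ-UAS-bla HEK293 cells (3000/well) in 1% charcoal/dextran-stripped FBS are treated with compound, then stimulated with 50 nM rosiglitazone for 16 h at 37 °C. Read-out is CCF4 β-lactamase fluorescence after 2 h at RT. IC50 comes from Hill fits normalised to rosiglitazone and DMSO.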

In test [6] the target is Vitamin D3 receptor (Homo sapiens) (UniProt P11473). Kind of test: qHTS assay for small molecule antagonists of vitamin D receptor signaling (AID 588541).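 Also: receptor activated by calcitriol during compound treatment; series mostly up to about 77 µM; % is scaled to controls: 0 for no effect and ±100 for the full control effect.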 In short, it runs like this: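 VDR-UAS-bla HEK293T cells in 2% charcoal-stripped FBS were stimulated with 1-alpha,25-dihydroxyvitamin D3 (3 nM final) plus compound for 16 h at 37 C. The beta-lactamase CCF4 readout was normalized to 50 nM agonist and DMSO, and Hill fits gave IC50.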
Chain of Vitamin D3 receptor (Homo sapiens) (P11473 whole entry, looked up): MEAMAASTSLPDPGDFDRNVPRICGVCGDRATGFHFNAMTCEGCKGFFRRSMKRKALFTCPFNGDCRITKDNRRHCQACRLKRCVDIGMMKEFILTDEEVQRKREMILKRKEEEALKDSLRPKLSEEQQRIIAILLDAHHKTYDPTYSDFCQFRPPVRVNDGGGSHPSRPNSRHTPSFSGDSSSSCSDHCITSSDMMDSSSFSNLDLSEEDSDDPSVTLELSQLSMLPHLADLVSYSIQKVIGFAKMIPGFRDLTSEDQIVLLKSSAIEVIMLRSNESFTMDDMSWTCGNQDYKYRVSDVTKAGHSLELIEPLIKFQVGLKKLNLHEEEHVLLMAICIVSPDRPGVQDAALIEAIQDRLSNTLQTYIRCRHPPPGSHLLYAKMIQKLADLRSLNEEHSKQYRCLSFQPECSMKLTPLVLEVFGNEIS

Test [7] shares this target. The test can be described thus: qHTS assay for small molecule agonists of vitamin D receptor signaling (AID 588543).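 Also: 0% = DMSO basal and 100% = reference agonist control.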 In short, it runs like this: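 Measured: β-lactamase reporter activity (CCF4, 405 nm excitation, 460/530 nm emission) in HEK293T VDR-UAS-bla cells after 16 h compound exposure at 37 °C. Normalization against 50 nM 1α,25-dihydroxyvitamin D3 and DMSO; Hill-fit EC50.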

Test [8] deals with Thyroid hormone receptor beta (Homo sapiens) (UniProt P10828). Kind of test: qHTS assay for small molecule agonists of thyroid hormone receptor beta signaling (AID 588545).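 Also: 0% = DMSO only and 100% = 10 nM T3.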 In short, it runs like this: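 Stimulation of a TR-driven beta-lactamase reporter was quantified in GripTite HEK 293 cells. Compound series ran for 18 hrs; curves were normalized to T3 and DMSO controls and fitted to yield EC50.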
Chain of Thyroid hormone receptor beta (Homo sapiens) (P10828 whole entry, looked up): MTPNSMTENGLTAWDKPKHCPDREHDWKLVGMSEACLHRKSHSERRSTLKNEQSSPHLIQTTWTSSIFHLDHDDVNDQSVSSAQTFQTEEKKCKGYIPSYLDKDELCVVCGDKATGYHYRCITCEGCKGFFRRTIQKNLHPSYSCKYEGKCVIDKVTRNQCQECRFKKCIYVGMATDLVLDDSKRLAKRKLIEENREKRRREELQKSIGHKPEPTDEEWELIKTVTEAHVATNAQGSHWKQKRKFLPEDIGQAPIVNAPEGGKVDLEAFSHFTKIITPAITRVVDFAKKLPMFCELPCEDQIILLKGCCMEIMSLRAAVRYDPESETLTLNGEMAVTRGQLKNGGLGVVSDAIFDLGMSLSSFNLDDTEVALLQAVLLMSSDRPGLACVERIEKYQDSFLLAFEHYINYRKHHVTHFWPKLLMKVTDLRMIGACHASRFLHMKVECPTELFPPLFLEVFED

A short description of test [9]: qHTS assay for small molecule antagonists of retinoid X receptor alpha signaling (AID 588546; active = well fitted inhibition curve with a large enough effect in the signal ratio, with a control signal flat, not every such curve was filed as active; the % refers to the signal ratio;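 also: cells stimulated with 9-cis-retinoic acid as agonist; % is scaled to controls: 0 for no effect and ±100 for the full control effect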). To be noted: HEK293T RXRa-UAS-bla, beta-lactamase ratio, antagonist mode; measured here: W530 green channel, cytotoxicity proxy. The gist of the method:
(§1)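 Beta-lactamase reporter inhibition, read as CCF4 fluorescence ratio (ex 405, em 460/530 nm) after 2 h at RT. HEK293T UAS-bla cells, 2500/well, were stimulated with 9-cis-RA at 500 or 100 nM final alongside test compound for 18 h at 37 C.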

The target of test [10] is Retinoic acid receptor RXR-alpha (Homo sapiens) (UniProt P19793). The test is described as above. The note with it: HEK293T RXRa-UAS-bla, beta-lactamase ratio, antagonist mode. The gist of the method: as §1
Chain of Retinoic acid receptor RXR-alpha (Homo sapiens) (P19793 whole entry, looked up): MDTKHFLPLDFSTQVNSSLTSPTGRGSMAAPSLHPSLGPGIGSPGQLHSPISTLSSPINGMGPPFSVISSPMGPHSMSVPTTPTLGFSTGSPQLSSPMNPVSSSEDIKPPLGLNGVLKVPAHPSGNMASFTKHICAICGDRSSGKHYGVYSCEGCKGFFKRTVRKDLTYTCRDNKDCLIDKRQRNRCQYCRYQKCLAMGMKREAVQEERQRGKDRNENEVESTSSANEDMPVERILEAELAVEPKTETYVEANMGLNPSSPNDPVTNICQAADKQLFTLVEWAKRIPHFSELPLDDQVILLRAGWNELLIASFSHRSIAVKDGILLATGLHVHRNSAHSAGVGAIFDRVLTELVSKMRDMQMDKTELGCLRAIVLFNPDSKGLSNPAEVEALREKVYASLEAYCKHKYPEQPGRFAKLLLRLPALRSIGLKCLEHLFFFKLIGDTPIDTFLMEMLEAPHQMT
Test [11] is described as follows: qHTS assay for small molecule activators of the nuclear factor-kappa B (NF-kB) signaling pathway (AID 651749; active = well fitted activation curve with a large enough effect in the signal ratio; the % refers to the signal ratio; also: series mostly up to about 77 µM; % of control where 0% means no effect). The note with it: NF-kB-bla ME-180 cells, beta-lactamase FRET ratio, 16 h; activation: stronger effect = higher value. The gist of the method:
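NF-kB-bla ME-180 cells carrying a beta-lactamase reporter under an NF-kB response element, 2,000 cells/well, exposed to compound for 16 hr at 37C; FRET-based beta-lactamase fluorescence read-out of pathway activation.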

Test [12] can be described thus: qHTS assay for environmental chemicals that activate the Aryl hydrocarbon Receptor (AhR) signaling pathway (AID 651777; active = well fitted curve in the direction sought with a large enough effect; an effect the other way counts as inactive or inconclusive; also: % of control where 0% means no effect; nearly all actives have a fitted effect of over 15% in size). To be noted: 1A2-DRE human hepatoma cells, luciferase, 24 h; activation: stronger effect = higher value. The gist of the method: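 Concentration–response screening used 1,200 1A2-DRE cells per well, 24 hr compound exposure (37 C, 5% CO2), and One-Glo luminescence as the AhR-driven CYP1A2 reporter signal.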

The target in test [13] is Peroxisome proliferator-activated receptor alpha (Homo sapiens) (UniProt Q07869). Kind of test: qHTS assay for small molecule agonists of the peroxisome proliferator-activated receptor alpha (PPARalpha) signaling pathway (AID 651778; active = well fitted curve in the direction sought with a large enough effect; an effect the other way counts as inactive or inconclusive; also: % of control where 0% means no effect). The note with it: PathHunter PPARalpha complementation, chemiluminescence, 6 h; max response: stronger effect = higher value. The gist of the method:
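Enzyme-fragment complementation assay in which ligand-bound PPARalpha translocates and forms an active enzyme that generates chemiluminescence. Cells were plated overnight, exposed to compound for 6 hr at 37 C, and then given detection reagent for 60 min at room temperature.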

Test [14] in a line: qHTS assay for small molecule agonists of the antioxidant response element (ARE) signaling pathway measured by Nrf2-dependant transcriptional activity - cell viability counter screen (AID 720653; active = well fitted curve in the direction sought with a large enough effect in the repeat runs; an effect the other way counts as inactive or inconclusive; also: % is scaled to controls: 0 for no effect and ±100 for the full control effect). The note with it: ARE-bla HepG2 viability, CellTiter-Glo ATP luminescence, 16 h; max response: stronger effect = lower value. In short, it runs like this:
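ARE-bla HepG2 cells treated with compounds for 16 h at 37C; this counter screen measures viability as intracellular ATP by CellTiter-Glo luminescence after 30 min at room temperature.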

The nature of test [15]: qHTS assay for cell viability of HEK293 cells (AID 743288; active = well fitted curve in the direction sought with a large enough effect; an effect the other way counts as inactive or inconclusive; also: % is scaled to controls: 0 for no effect and ±100 for the full control effect; nearly all actives have a fitted effect of over 50% in size). To be noted: ATP luminescence (CellTiter-Glo), 18 h; max response: stronger effect = lower value. In short, it runs like this:
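Luminescent ATP quantitation served as the viability read-out. Cells (parental HEK293, 2,000/well) received compounds after at least 5 h at 37 C and were exposed for 18 h before a 30 min room-temperature reagent step.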

Test [16] is described as follows: qHTS assay for cell viability of the p53RE-bla HCT-116 cell line (AID 743292; active = well fitted curve in the direction sought with a large enough effect; an effect the other way counts as inactive or inconclusive; also: % is scaled to controls: 0 for no effect and ±100 for the full control effect; nearly all actives have a fitted effect of over 55% in size). In short, it runs like this:
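Compound-exposed HCT-116 (p53RE-bla) cells, 4,000 per well, were kept 16 h at 37 C following a 5 h preincubation. Cell number was estimated from total ATP by CellTiter-Glo luminescence read after 30 min at room temperature.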

Test [17] can be described thus: qHTS assay for small molecule agonists of retinoid X receptor alpha signaling (AID 588544).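 As to activation: 0% = DMSO basal wells and 100% = reference agonist.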 To be noted: HEK293T RXRa-UAS-bla, beta-lactamase reporter, 18 h; 530 nm emission.
Test [18] concerns the target Retinoic acid receptor RXR-alpha (Homo sapiens) (UniProt P19793). The test is described as above.
Test [19] has as its target Nuclear receptor subfamily 1 group I member 2 (Rattus norvegicus) (UniProt Q9R1A7). Kind of test: qHTS assay for small molecule activators of the rat pregnane X receptor (rPXR) signaling pathway (AID 651751; call rule not given here; also: 0% is about no effect). To be noted: rPXR reporter cells, luciferase (One-Glo), 24 h.
The nature of test [20]: qHTS assay for small molecule activators of the human pregnane X receptor (PXR) signaling pathway (AID 720659; call rule not given here; also: 0% is about no effect).

Chain of Nuclear receptor subfamily 1 group I member 2 (Rattus norvegicus) (Q9R1A7 whole entry, looked up): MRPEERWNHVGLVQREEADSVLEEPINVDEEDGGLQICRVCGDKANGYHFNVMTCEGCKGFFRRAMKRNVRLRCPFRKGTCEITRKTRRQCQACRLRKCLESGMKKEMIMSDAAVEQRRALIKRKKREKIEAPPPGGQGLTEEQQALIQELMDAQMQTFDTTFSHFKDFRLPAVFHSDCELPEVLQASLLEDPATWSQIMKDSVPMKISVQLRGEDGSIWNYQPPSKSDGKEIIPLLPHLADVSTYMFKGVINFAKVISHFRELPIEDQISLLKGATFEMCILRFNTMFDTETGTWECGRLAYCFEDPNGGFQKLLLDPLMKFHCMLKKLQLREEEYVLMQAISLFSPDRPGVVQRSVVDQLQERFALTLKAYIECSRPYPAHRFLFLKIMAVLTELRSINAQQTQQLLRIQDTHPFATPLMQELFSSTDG
Chain of Estrogen receptor (Homo sapiens) (P03372 whole entry, looked up): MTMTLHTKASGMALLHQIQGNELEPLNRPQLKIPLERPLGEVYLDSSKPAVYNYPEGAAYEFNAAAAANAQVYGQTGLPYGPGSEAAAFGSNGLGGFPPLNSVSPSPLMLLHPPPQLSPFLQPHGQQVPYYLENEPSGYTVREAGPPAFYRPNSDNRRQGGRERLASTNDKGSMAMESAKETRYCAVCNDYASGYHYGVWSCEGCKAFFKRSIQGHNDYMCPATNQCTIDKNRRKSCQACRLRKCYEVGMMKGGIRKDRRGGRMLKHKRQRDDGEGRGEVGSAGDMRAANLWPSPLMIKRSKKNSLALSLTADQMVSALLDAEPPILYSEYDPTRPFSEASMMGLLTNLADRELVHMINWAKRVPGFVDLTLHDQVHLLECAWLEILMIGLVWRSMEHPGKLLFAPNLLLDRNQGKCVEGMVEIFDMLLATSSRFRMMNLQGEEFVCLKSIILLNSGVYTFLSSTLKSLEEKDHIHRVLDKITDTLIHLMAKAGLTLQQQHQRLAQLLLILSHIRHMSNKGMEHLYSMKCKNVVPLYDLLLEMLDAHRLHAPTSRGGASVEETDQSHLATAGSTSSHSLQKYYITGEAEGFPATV
Chain of Peroxisome proliferator-activated receptor alpha (Homo sapiens) (Q07869 whole entry, looked up, the tested form may be a part): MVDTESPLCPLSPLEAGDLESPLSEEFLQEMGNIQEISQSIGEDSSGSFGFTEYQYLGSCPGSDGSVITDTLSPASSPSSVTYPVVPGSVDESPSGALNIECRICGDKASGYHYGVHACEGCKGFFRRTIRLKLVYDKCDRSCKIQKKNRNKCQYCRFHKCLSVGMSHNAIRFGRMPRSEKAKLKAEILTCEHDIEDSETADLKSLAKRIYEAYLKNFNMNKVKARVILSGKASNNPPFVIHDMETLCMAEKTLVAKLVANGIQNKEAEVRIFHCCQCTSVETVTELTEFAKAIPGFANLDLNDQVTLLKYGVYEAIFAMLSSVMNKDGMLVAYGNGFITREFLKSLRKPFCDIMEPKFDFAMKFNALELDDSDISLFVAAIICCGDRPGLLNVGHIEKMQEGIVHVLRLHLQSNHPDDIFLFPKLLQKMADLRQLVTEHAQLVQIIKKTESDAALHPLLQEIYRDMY

On to `c1ccc(OCCOc2ccccc2)cc1`, for which the Potency result in test [1], in test [2], in [5], in test [6], in test [8] and in [16] was “inactive” each time. Besides, the max response in test [3] was 9.85%; in test [9] it was -12.8%; in test [10], -10.1% (inactive); in test [13], 0.31% (inactive); in test [14], -8.94% (inactive); in [15], -4.78% (inactive). Also, the compound was called inactive in test [4] and in [7]. The figures for the activation in test [11] and in test [12] were -1.28% (inactive) and 8.39% (inactive), respectively.

Turning to `O=[N+]([O-])C(CO)(CO)CO`, the Potency result in test [1], in test [2], in test [5], in test [6], in test [18] and in [8] was “inactive” each time. In test [16], the Potency entry is “inactive”. The max response in [3] is 26.9%; in test [17], -11.5%; in [9] it was -5.31%; in test [10], 4.16% (inactive); in [13] it was -3.92% (inactive); in test [14], -10% (inactive). Moreover, the max response in [15] was -13.7% (inactive); in test [19], 0.128% (inactive). For the same compound, the result in [4], in test [7] and in test [20] was inactive. The activation in test [11] was 0.34% (inactive); in test [12] it was -1.19% (inactive).

For the compound `O=S(=O)(O)c1ccc(N=Nc2c(O)ccc3cc(S(=O)(=O)O)ccc23)cc1`, the Potency entry in [1], in test [2], in test [18], in [8] and in [16] was “inactive” each time. In addition, the max response was -5.34% in test [3]; -4.64% in test [17]; -15.1% in test [9]; -6.14% (inactive) in test [10]; -7.14% (inactive) in [13]; -22.3% (inactive) in test [14]. The figures for the max response in [15] and in test [19] were -13.8% (inactive) and -7.92% (inactive), respectively. For the same compound, the result in [7] and in test [20] was inactive. For the same compound, the results for the activation in test [11] and in [12] were -0.945% (inactive) and -1.77% (inactive), respectively.

As to `CSC(=O)c1cccc2nnsc12`, the Potency entry in test [1], in test [5], in test [6], in test [18] and in [8] was “inactive” in each case. The max response is 21.6% in test [3]; -10.1% in test [17]; -10.7% in test [9]; -3.32% (inactive) in test [13]; 15.6% (inactive) in test [14]; 3.92% (inactive) in test [15]. The outcome in [4], in [7] and in test [20] was inactive. For the same compound, the activation in test [12] is 0.806% (inactive).

`CCCCCCCCCCCCCCC(=O)OC`: the Potency entry in test [1], in [5], in [18], in [8] and in test [16] was “inactive” throughout. The max response in test [3] was -7.18%; in test [17], 2.13%; in [9] it was -9.41%; in test [10], 8.47% (inactive); in [13] it was -0.882% (inactive); in test [14] it was -2.69% (inactive). Besides, the max response in test [15] is -7.2% (inactive); in [19], -2.84% (inactive). Moreover, the outcome in [4], in [7] and in [20] was inactive. Besides, the activation is 0.418% (inactive) in [11] and -1.03% (inactive) in [12].
